Assay outcomes as filed in PubChem BioAssay.
Rows were chosen to be rich in hits. Some 6.8% of all compounds tested hit in one or more screens of this group.
TSG101-PTAP inh = qHTS Assay for Iinhibitors of HIV-1 Budding by Blocking the Interaction of PTAP/TSG101. Fluorescence polarization, FITC-PTAP peptide / Tsg101 binding. 340,000 tested, under 10 active. Tumor susceptibility gene 101 protein (Homo sapiens), Q99816. AID 493005, 2010. Potency, µM (titrated, usually from 115 µM), for the others: at the top dose activity change, negative = inhibition, actives largely listed as inhibitors; active = well fitted inhibition curve with a large enough effect in the main read-out, with a control signal flat, not every such curve was filed as active; inconclusive = small, poorly fitted or top-dose-only effect, or effect the other way, or a change in a side signal; inactive = no such curve, though single readings can be large or run the other way; also: % of control where 0% means no effect
Target sequence (Q99816 whole entry, looked up): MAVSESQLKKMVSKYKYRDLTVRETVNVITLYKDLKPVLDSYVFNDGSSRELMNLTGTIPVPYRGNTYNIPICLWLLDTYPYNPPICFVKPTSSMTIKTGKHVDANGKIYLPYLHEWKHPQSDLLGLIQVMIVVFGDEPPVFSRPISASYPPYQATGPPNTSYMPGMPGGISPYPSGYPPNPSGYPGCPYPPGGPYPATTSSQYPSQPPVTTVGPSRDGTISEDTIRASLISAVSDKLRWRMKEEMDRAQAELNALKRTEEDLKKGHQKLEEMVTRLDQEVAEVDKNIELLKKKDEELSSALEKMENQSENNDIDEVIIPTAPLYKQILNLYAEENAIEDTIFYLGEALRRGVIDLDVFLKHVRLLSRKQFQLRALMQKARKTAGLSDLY
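Compounds were pin-transferred onto Tsg101 binding domain (10 uM final) in HEPES pH 7.5 buffer, then FITC-PTAP peptide was added at 50 nM final. After 20 min at RT, polarization reported peptide displacement across a qHTS concentration series.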
KB-V1 MDR tox = qHTS assay for MDR1-selective chemotherapeutics: Primary screen using the drug-selected MDR subline cells KB-V1; KB-V1 MDR cells viability, CellTiter-Glo, 72 h; Potency, µM (titrated, usually from 46.1 µM), hits mostly cytotoxic; 400,000 compounds, 3.4% hits; AID 1347076, 2019; also: % is scaled to controls: 0 for no effect and ±100 for the full control effect; nearly all actives have a fitted effect of over 60% in size
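Compound-treated KB-V1 multidrug-resistant cells, 72 h, 37 degrees C; viability by CellTiter-Glo. Fitted qHTS curves give the values.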
PINK1 modulator = A Quantitative High throughput Screen to Identify Chemical Modulators of PINK1 Expression. PINK1 immunofluorescence, high-content cytometry, 24 h. Potency, µM (doses to about 76.6 µM), inactives show top-dose activation (PINK1 increase), usual class: activators. 410,000 compounds, 0.2% hits. AID 624263, 2012; active = well fitted activation curve with a large enough effect; inconclusive = small, poorly fitted or top-dose-only effect; cell line not stated here; also: % of control where 0% means no effect; nearly all actives have a fitted effect of over 65% in size
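A stable cell line was treated with compounds at 5 concentrations for 24 hours, with CCCP as control. PINK1 levels and mitochondrial localization were measured by immunofluorescence with mitochondrial, cell and nuclear markers after fixation, read by laser-scanning cytometry.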
SW480 rerep = A quantitative high throughput screen for small molecules that induce DNA re-replication in SW480 colon adenocarcinoma cells; SW480 DNA re-replication, Hoechst DNA content imaging, 48 h; Potency, µM (doses to about 46.1 µM), without a hit: at the highest dose re-replication activation, most hits filed as activators; 340,000 compounds, 1.8% hits; AID 624297, 2012; also: % of control where 0% means no effect; nearly all actives have a fitted effect of over 55% in size
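Readout is total intensity of Hoechst-stained nuclei, excited at 405 nm and collected at 500-530 nm. Compound treatment lasted 48 hr at 37 C in 5% CO2 before staining.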
KB-3-1 tox = qHTS assay for MDR1-selective chemotherapeutics: Primary screen using the parental adenocarcinoma cell KB-3-1 | Potency, µM (doses to about 46.1 µM), hits mostly cytotoxic | 400,000 compounds, 1.4% hits | KB-3-1 viability, CellTiter-Glo ATP luminescence, 72 h; also: % is scaled to controls: 0 for no effect and ±100 for the full control effect; nearly all actives have a fitted effect of over 60% in size
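72 h, 37 °C compound treatment of KB-3-1 parental cells; CellTiter-Glo added, 10 min, luminescence read. Data corrected against DMSO-only plates and normalized before curve fitting.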
MCF10A rerep = A quantitative high throughput screen for small molecules that induce DNA re-replication in MCF 10a normal breast cells; 350,000 compounds, 2.9% hits; MCF 10A DNA re-replication, Hoechst nuclear intensity, 48 h; Potency, µM (top dose mostly 46.1 µM), inactives show at the top dose activity, positive = re-replication, most hits filed as activators; also: % of control where 0% means no effect; nearly all actives have a fitted effect of over 50% in size
* marks the source's active call; other numbers are inactive results; i = inactive; ? = inconclusive; · = not tested or not shown; [ ] = another dose, or the depositor's remark. Unless noted, calls follow the shape of the dose curve; as a rule, active = well fitted curve in the direction sought with a large enough effect; inconclusive = small, poorly fitted or top-dose-only effect, or another doubt; inactive = no such curve, though single readings can be large; an effect the other way counts as inactive or inconclusive. Potency is read from the fitted curve at half-maximal effect.

SMILES | TSG101-PTAP inh | KB-V1 MDR tox | PINK1 modulator | SW480 rerep | KB-3-1 tox | MCF10A rerep
COc1cccc(C2CC(=O)Nc3cc4c(cc32)OCCO4)c1OC(C)C (centres undefined) | 0.0% | ? | 2.8% | ? | ? | ?
Fc1ccccc1NC(=S)N1CCN(C/C=C/c2ccccc2)CC1 | -2.1% | 16.4µM* | -2.7% | 0.6% | ? | 17.5%
NS(=O)(=O)c1ccc(N2N=C(c3ccccc3)CC2c2cccc(F)c2)cc1 (centres undefined) | -0.1% | ? | -3.7% | 4.11µM* | ? | 2.59µM*
CCN(CC)CCCNc1ccc2ncn3c4ccc(O)cc4c(=O)c1c23 | ? | ? | -4.4% | 7.31µM* | 23.1µM* | ?
Cc1ccc(NC(=O)C(=O)NCC(c2ccc3c(c2)OCO3)N2CCOCC2)cc1C (centres undefined) | · | i | -0.1% | · | i | ·
Cc1cc(C)cc(-n2c(C)nc3cc(C(=O)NCc4ccccc4Cl)ccc32)c1 | · | i | ? | · | ? | ·
O=C1CCC2=C1C1(CCCC1)N=C(Nc1nc3ccccc3o1)N2 | · | i | · | · | i | ·
Cc1cc(C)cc(OCC(=O)Nc2ccc(-c3nc4ccccc4s3)cc2)c1 | · | i | 8.8% | · | i | ·
O=C(NC1CCCCC1)c1cccc2c1C(=O)c1ccc(-c3ccc(OC(F)(F)F)cc3)cc1S2(=O)=O | -1.8% | i | 7.4% | -0.2% | i | 0.92µM*
N=C1/C(=C/c2cccs2)C(=O)N=C2SN=C(SCc3ccccc3)N12 | -9.2% | 23.1µM* | ? | -5.4% | ? | ?
COc1cc(/C=C/C(=O)c2ccc([N+](=O)[O-])o2)ccc1O | -1.4% | i | 1.6% | 0.058µM* | i | ?
Cc1ccc(C)c(NC(=O)C(NS(=O)(=O)c2ccc3c(c2)CCC(=O)N3)c2ccccc2)c1 (centres undefined) | · | i | 1.3% | · | i | ·
CC(=O)Nc1ccc(NC(=O)CCCCCN2C(=O)c3ccccc3C2=O)cc1 | -1.3% | i | -1.5% | -1.0% | i | 7.7%
NC(=O)c1c(NC(=O)CSc2nnc(Cc3ccccc3)n2Cc2ccco2)sc2c1CCC2 | · | 14.6µM* | 8.4%[38.3 µM] | 2.1% | i | 5.4%
O=C(N=Nc1c(O)[nH]c2ccc(Br)cc12)c1ccccc1-n1cccc1 | -0.7% | 3.26µM* | ? | ? | 5.17µM* | ?
CCc1cc(=O)oc2cc(C)c(CN3CCCC(C)C3)c(O)c12 (centres undefined) | 0.6% | ? | 1.1%[38.3 µM] | 0.3% | i | 23.1µM*
Cc1nn(-c2ccccc2)c(C)c1/C=N/NC(=O)c1cccs1 | 0.5% | 20.6µM* | 3.9% | ? | ? | 15.7%
Cc1cccc(C(=O)Nc2ccccc2C(=O)OCc2c(C)noc2C)c1 | -4.0% | 3.26µM* | 4.3% | 11.4% | i | 12.1%
Cc1ccc(-n2ncc3c(=O)n(CC(=O)N4CCN(C(=O)c5ccco5)CC4)cnc32)cc1 | -5.5% | 11.6µM* | 15.0% | -2.1% | i | 0.1%
COc1ccc(C(=O)/C=C/NCc2ccc(C)cc2)cc1 | -2.9% | i | 0.6% | 20.6µM* | i | 13µM*
COc1cccc([C@@H]2Oc3ccc(OC)cc3C(=O)[C@H]2OC(=O)Nc2cc(OC)c(OC)c(OC)c2)c1 | 1.6% | i | -0.5% | 8.4% | i | 4.3%
O=C(Nc1nnc(-c2ccccc2)o1)c1nc2ccccc2s1 | -4.5% | i | 16.6% | -4.2% | i | 23.1µM*
Cc1ccc(C)c(S(=O)(=O)C(C#N)c2nc3ccccc3nc2N2CCOCC2)c1 (centres undefined) | -8.6% | 11.6µM* | ? | 3.6% | ? | ?
CCOC(=O)Nc1sc(C)nc1-c1ccccc1 | 0.6% | ? | 3.3%[38.3 µM] | -3.2% | i | 18.9%
Cc1ccc(CCNC(=O)c2ccc(CSCc3ccccc3Cl)o2)cc1 | · | i | 4.4% | · | i | ·
SMILES | TSG101-PTAP inh | KB-V1 MDR tox | PINK1 modulator | SW480 rerep | KB-3-1 tox | MCF10A rerep
COc1ccccc1C(=O)N[C@@H]1c2ccccc2C2(CCN(Cc3c(O)cccc3OC)CC2)[C@H]1O | · | · | 0.3% | · | · | ·
COc1cccc(C2c3cc4c(cc3OC(NNC(N)=O)C2C)OCO4)c1O (centres undefined) | -3.1% | 4.61µM* | -2.9% | 8.2µM* | 1.46µM* | 3.26µM*
O=C(Cn1c(=O)nc(-c2ccccc2F)c2cc(Cl)ccc21)Nc1ccccc1C(F)(F)F | · | · | -0.9% | · | · | ·
CN(Cc1ccccc1)c1nc(-c2ccc([N+](=O)[O-])cc2)nc2ccccc12 | -7.3% | i | 1.7% | 1.0% | i | 16.4%
COc1cccc(C(=O)Nc2cc3c(cc2Cl)OCCCO3)c1 | 0.1% | 23.1µM* | 1.1% | -51.0% | i | -8.5%
O=C(COc1cccc(Br)c1)N/N=C/c1ccc2c(c1)OCCO2 | · | i | 4.6% | · | i | ·
Cc1csc(SCC(=O)N2CCOc3ccc(C(O)C4CCCCC4)cc3C2)n1 (centres undefined) | · | · | 0.7% | · | · | ·
O=C1c2ccccc2-c2onc3ccc(N4CCCC4)c1c23 | ? | ? | -1.8% | ? | ? | ?
COc1ccc(/C=N/NC(=O)c2csc(-n3nc(C)cc3C(F)(F)F)n2)cc1 | -5.2% | i | 3.0% | ? | 7.31µM* | ?
COc1cccc(C(=O)NCc2nc(-c3cccc(NC(=O)c4ccoc4C)c3)oc2C)c1OC | · | · | 0.0% | · | · | ·
COc1ccc(/C=C/C(=O)c2ccc([N+](=O)[O-])o2)cc1OC | -2.1% | ? | 8.5% | ? | ? | ?
CC(C)CC(NC(=O)C1CCC(C)CC1)C(=O)NCc1cccnc1 (centres undefined) | -2.5% | 18.4µM* | -3.3% | 0.2% | i | 1.0%
COC(=O)CNc1c(-c2ccccn2)nc2ccc(Br)cn12 | -19.3% | 5.17µM* | -0.3% | -4.8% | i | 5.2%
